Assay outcomes from PubChem.
Rows were chosen to be rich in hits. Some 1.7% of all compounds tested hit in one or more screens of this group.
LYPLA1 inh: LYPLA1 inhibitors, primary screen, counter-screen for PME1 inhibitor project, biochemical, fluorescence polarization, FP-Rh probe ABPP; Acyl-protein thioesterase 1 (Homo sapiens), O75608; recombinant LYPLA1; inhibition, % at 5.9 µM; 320,000 tested, 0.16% active; AID 2174, 2009;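 active = inhibition above the mean of all tested compounds plus 3 SD, set per campaign, cut at about 14% in these data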;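 also: inhibitors block serine hydrolase probe labeling of LYPLA1 so polarization falls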
PME-1 primary: PME-1 inhibitors via competitive probe labeling, primary screen, biochemical, fluorescence polarization, FP-Rh probe, HTS; Protein phosphatase methylesterase 1 (Homo sapiens), Q9Y570; recombinant PME-1; inhibition, % at 5.9 µM; 320,000 tested, 0.53% active; AID 2130, 2009;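 active = inhibition above the campaign mean of all compounds plus 3 SD, cut at about 26% in these data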;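 also: competitive labeling of PME-1 active site by serine hydrolase directed probe; inhibitors block probe labeling so polarization falls and inhibition rises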
Fam108B inh: mouse Fam108B serine hydrolase inhibitors, primary screen, counter-screen for RBBP9 inhibitor project, biochemical, fluorescence polarization | recombinant Fam108B, FP-Rh probe fluorescence polarization | inhibition, % at 9.51 µM | AID 1947, 2009 | 300,000 tested, 0.33% active;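 active = inhibition above the screen mean inhibition plus 3 SD, computed separately per campaign, cut at about 18% in these data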;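 also: inhibitors lower polarization as less probe binds the enzyme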
GSTO1 counter: inhibitors of recombinant GSTO1, primary screen, counter-screen for RBBP9 inhibitor project, biochemical, fluorescence polarization; Glutathione S-transferase omega-1 (Homo sapiens), P78417; activity-based probe fluorescence polarization; inhibition, % at 5.96 µM; 300,000 tested, 1.1% active; AID 1974, 2009;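 active = inhibition above the campaign mean inhibition plus 3 SD, cut at about 35% in these data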
LYPLA2 inh: LYPLA2 inhibitors, primary screen, counter-screen for PME1 inhibitor project, biochemical, fluorescence polarization, FP-Rh probe ABPP. Acyl-protein thioesterase 2 (Homo sapiens), O95372. recombinant LYPLA2. inhibition, % at 5.9 µM. 320,000 tested, 0.38% active. AID 2177, 2009;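 active = inhibition above the screen-wide mean plus 3 SD, limit set per campaign, cut at about 26% in these data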
PAD4 FP inh: human PAD4 inhibitors, primary screen, biochemical, fluorescence polarization, 1536-well format; Protein-arginine deiminase type-4 (Homo sapiens), Q9UM07; AID 485272, 2010; recombinant PAD4, RCA probe fluorescence polarization; inhibition, % at 6.36 µM; 330,000 tested, 0.41% active;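 active = percent inhibition above a cutoff equal to the mean of all tested compounds plus 3 SD, cut at about 15% in these data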
Target sequence (Q9UM07 whole entry, looked up): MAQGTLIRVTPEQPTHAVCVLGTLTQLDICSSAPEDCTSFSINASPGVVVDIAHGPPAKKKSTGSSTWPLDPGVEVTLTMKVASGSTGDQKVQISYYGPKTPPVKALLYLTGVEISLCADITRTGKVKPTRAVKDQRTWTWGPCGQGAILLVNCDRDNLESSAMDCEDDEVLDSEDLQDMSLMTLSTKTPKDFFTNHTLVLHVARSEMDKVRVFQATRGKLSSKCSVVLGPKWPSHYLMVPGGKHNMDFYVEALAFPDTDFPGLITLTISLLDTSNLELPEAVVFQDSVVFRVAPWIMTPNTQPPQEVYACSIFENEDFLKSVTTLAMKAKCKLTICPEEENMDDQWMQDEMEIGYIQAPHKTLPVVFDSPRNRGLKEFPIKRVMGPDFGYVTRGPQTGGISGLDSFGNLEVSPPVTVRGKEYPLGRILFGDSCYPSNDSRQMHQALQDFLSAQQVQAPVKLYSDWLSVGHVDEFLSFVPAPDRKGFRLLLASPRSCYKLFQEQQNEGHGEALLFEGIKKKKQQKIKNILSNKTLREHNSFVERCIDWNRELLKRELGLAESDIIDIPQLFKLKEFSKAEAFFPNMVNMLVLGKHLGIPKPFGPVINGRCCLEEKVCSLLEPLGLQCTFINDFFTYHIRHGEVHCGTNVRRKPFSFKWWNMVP
Fam108b confirm: mouse Fam108b serine hydrolase inhibitors, confirmation, counter-screen for RBBP9 inhibitor project, biochemical, fluorescence polarization, triplicate. shares compounds with Fam108B inh. recombinant Fam108b, FP-Rh probe fluorescence polarization. inhibition, % at 9.51 µM. 930 tested, 44% active. AID 1978, 2009;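 active = inhibition above a limit from the primary screen, the mean over all compounds plus 3 SD, cut at about 19% in these data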;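 also: inhibitors free the probe so polarization falls as inhibition rises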
Fam108b inh: inhibition of mouse Fam108b by HTS hits, late-stage follow-up, biochemical, gel-based ABPP, soluble recombinant form; 260 tested, 44% active; fluorophosphonate probe; AID 588649, 2011; inhibition, % at 20 µM; shares compounds with Fam108B inh; in the data active = inhibition above about 40%
Large screens that a line does not name were inactive (follow-up assays come after a bar, where shown).

Nc1[nH]n(-c2ccccc2)c(=O)c1N=Nc1ccc2ncsc2c1	PME-1 primary 36, Fam108B inh 20 | Fam108b confirm inactive
c1ccc(OCc2noc(CN3CCC(C4CCCCC4)C3)n2)cc1 (centres undefined)	none
Cc1cccc(-c2nc(Nc3ccc(N4CCOCC4)cc3)c3ccccc3n2)c1	Fam108B inh 20 | Fam108b confirm inactive
CCC(=O)OCC(=O)N=c1sccn1Cc1ccccc1Cl	none
CC(C)(C)CNC(=O)c1cccc2c1C(=O)c1ccc(-c3cc4ccccc4o3)cc1S2(=O)=O	none (no result: LYPLA1 inh, PME-1 primary, Fam108B inh, GSTO1 counter, LYPLA2 inh)
COC(=O)C1CN(C(=O)COc2cccc(C)c2C)c2ccccc2O1 (centres undefined)	none
N#Cc1ccc(C(=O)Nc2cccc(S(=O)(=O)NC3=NCCC3)c2)cc1	none (no result: LYPLA1 inh, PME-1 primary, Fam108B inh, GSTO1 counter, LYPLA2 inh)
Oc1ccc(C=NNc2ccnc3cc(Cl)ccc23)cc1O	none (no result: LYPLA1 inh, PME-1 primary, Fam108B inh, GSTO1 counter, LYPLA2 inh, PAD4 FP inh) | Fam108b inh 85
C(=N\N1CCOCC1)/c1cccs1	none
COc1cc(/C=N/NC(=O)c2cc3c(ccc4ccccc43)o2)cc(OC)c1O	PME-1 primary 34, Fam108B inh 27 | Fam108b confirm 20
COc1ccc(Nc2sc(C(=O)Nc3cccc(Cl)c3)c(N)c2C(=O)Nc2ccccc2OC)cc1	PME-1 primary 30, Fam108B inh 51 | Fam108b confirm inactive
COc1cc2cc(C(=O)N/N=C/c3ccccc3Cl)[nH]c2cc1OC	Fam108B inh 32 | Fam108b confirm 30
O=C(O)CCCC(=O)Nc1ccccc1Br	none
COCCCNC(=O)C(C#N)c1nc2ccccc2nc1N1CCCC1 (centres undefined)	none
COc1cccc(-c2nc(CC(=O)O)cs2)c1OC	none
CCOC(=O)c1c(C)[nH]c(C2=NNC(=Nc3cccc(Cl)c3)SC2)c1C	PME-1 primary 34, Fam108B inh 22 | Fam108b confirm inactive
Nc1nc2ccccc2n1/N=C/c1ccc(Br)cc1	Fam108B inh 29 | Fam108b confirm 35
Cc1ccc(N=C2NC(=O)CS2)c(C)c1	none
O=C(Nc1ccc(-c2csc(Nc3cccc(C(F)(F)F)c3)n2)cc1)c1cc([N+](=O)[O-])cc(C(F)(F)F)c1	Fam108B inh 41 | Fam108b confirm inactive
C=CCn1c(Cc2cccs2)nnc1SCC(=O)c1ccc2ccccc2c1	none
CC(=O)Nc1ccc(NC(=O)C(C)Oc2ccc(Cl)cc2Cl)cc1 (centres undefined)	none
CCCCCCCCCCCCCCCC[n+]1ccc(C=NO)cc1	none (no result: LYPLA1 inh, PME-1 primary, Fam108B inh, GSTO1 counter, LYPLA2 inh, PAD4 FP inh) | Fam108b inh 75
COc1cccc(/C=N/NC(=O)c2ccc3nc[nH]c3c2)c1O	none
Oc1ccc(/C=N/Nc2ccnc3cc(Cl)ccc23)c(O)c1O	PME-1 primary 32, Fam108B inh 30 | Fam108b confirm 93
Cc1ccc(O)c(-n2nc3ccccc3n2)c1	none
COc1cc(OC)c2cc(C(=O)N/N=C/c3cccc(OC)c3O)[nH]c2c1	PME-1 primary 44, Fam108B inh 22 | Fam108b confirm 22
CCCn1c(SCC(=O)Nc2ccc(Cl)cn2)nnc1C1CC1	none
O=C(O)c1ccccc1N=Nc1c(O)[nH]c2ccc([N+](=O)[O-])cc12	Fam108B inh 21 | Fam108b confirm inactive
COc1ccccc1NC(=O)N1CCc2[nH]c3ccc(F)cc3c2C1	Fam108B inh 21 | Fam108b confirm inactive
COc1cccc(/C=N/NC(=O)c2cc3c(OC)ccc(OC)c3[nH]2)c1O	PME-1 primary 42, Fam108B inh 27 | Fam108b confirm inactive
Cc1ccc(/C=N/Nc2ccc(C(=O)O)cc2)o1	none
COc1cccc(/C=N/Nc2nc3ccccc3n3cnnc23)c1	none
